Measured values as given in publication PMC7819943, “Rice protein-binding microarrays: a tool to detect cis-acting elements near promoter regions in rice”.
Whole data set: some 68,000 sequences, median “fluorescence intensity (a.u.)” near 9,100, cut for the highest 2% near 16,000. Shown is part of a subset that was picked to be rich in the highest values.

target: OsWRKY34 (Oryza sativa, UniProt Q0JBA9 1-250); test: protein-binding microarray (RPBM); PBS, 2% BSA, 51.3 ng/ul salmon testes DNA, 50 uM zinc acetate, 200 nM TF, 25 C, 1 h; high values mean tight binding; conditions: protein: recombinant; tags: N-terminal polyhistidine and DsRed monomer fusion (pET32a); label: CyDye5-dUTP incorporated in the synthesized complementary strand; 3' TTTTT single-stranded linker to array surface; dsDNA, one strand shown
Sequence (Q0JBA9 entry or part of it): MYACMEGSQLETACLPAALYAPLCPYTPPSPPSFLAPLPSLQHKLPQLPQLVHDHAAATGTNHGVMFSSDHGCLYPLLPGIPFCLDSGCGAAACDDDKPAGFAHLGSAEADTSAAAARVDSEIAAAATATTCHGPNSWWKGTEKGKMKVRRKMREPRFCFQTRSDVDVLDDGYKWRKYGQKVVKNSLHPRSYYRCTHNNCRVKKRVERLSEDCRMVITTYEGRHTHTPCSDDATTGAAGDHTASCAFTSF
How it was run: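 Transcription factors were made in E. coli BL21-CodonPlus as N-terminal fusions to a polyhistidine tag and DsRed, then purified on Ni–NTA. After primer extension with Cy5-dUTP and blocking with 2% BSA, a custom Agilent array was exposed for 1 h at 25 °C to 200 nM protein in PBS, 2% BSA, salmon testes DNA and 50 µM zinc acetate. Washed arrays were scanned on an Axon 4000B, and the binding signal is per-feature fluorescence intensity in arbitrary units.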

Sequence | binding signal
CCCCACATTTTCTTTCACCTTCTCTTCCATTCCACCTCTCCGGAGTCACCTAGTGCAG | 10100 fluorescence intensity (a.u.)
GTCACCTTTTCTTTTATCAACATTCATTTGTTTTATTACTCGGAGTCACCTAGTGCAG | 8270 fluorescence intensity (a.u.)
CGATCTCTCTCTCTCACACACCCGCCTCACCCTCACCGCCCGGAGTCACCTAGTGCAG | 10800 fluorescence intensity (a.u.)
CTCTCTCTTCTTCTTCGTGTTGTTGTTTCTCTCTCTGTCTCGGAGTCACCTAGTGCAG | 11700 fluorescence intensity (a.u.)
CGTCGTTGACTTTTTTAAACATATTTGACCGTTCGTCTTACGGAGTCACCTAGTGCAG | 17100 fluorescence intensity (a.u.)
CCCTGGTGTTTGGATTTGGTTGTTCCTCGCGATTGCATTTCGGAGTCACCTAGTGCAG | 15600 fluorescence intensity (a.u.)
TATTACTTCCTTCGTTTCAAAATGTTTGATACCGTTGACTCGGAGTCACCTAGTGCAG | 12000 fluorescence intensity (a.u.)
CCTCGCCGAAGCCTCTCTACCTCTGTGTGTCTCTCTCTCCCGGAGTCACCTAGTGCAG | 8120 fluorescence intensity (a.u.)
ATCGCCGCAACCACCAACCTCTCGAGGCCGTTCGAATCCCCGGAGTCACCTAGTGCAG | 12300 fluorescence intensity (a.u.)
GTGCAGTTGTCTTCTTCTGTTCTTTGGTCATATAGTAGTTCGGAGTCACCTAGTGCAG | 14900 fluorescence intensity (a.u.)
AACGATTTCTTCAGCATTTTCCATCCCCGCGGCTTCTTCTCGGAGTCACCTAGTGCAG | 8230 fluorescence intensity (a.u.)
ATTTTATTGTTGCGGTTGCCAATCAACAACGACGTCATTTCGGAGTCACCTAGTGCAG | 9550 fluorescence intensity (a.u.)
ATTGTTCATTTGTCGTTCCATTACATGTAACTTCACTTCACGGAGTCACCTAGTGCAG | 17000 fluorescence intensity (a.u.)
TATTTTTTGCTATTATCTTTCGTGTAAGCTATTTCTCTATCGGAGTCACCTAGTGCAG | 9170 fluorescence intensity (a.u.)
GACCTACGTCACCACCTTGCATGTCCCACGCGGAGCTCCACGGAGTCACCTAGTGCAG | 9230 fluorescence intensity (a.u.)
TTCTTTCTTTTTTGGCGGGGACTACTCTTTACTTGAACCTCGGAGTCACCTAGTGCAG | 12400 fluorescence intensity (a.u.)
TTAGGTGTTTTGTAGTAGTGTAATGGGGCATATTCGTGGGCGGAGTCACCTAGTGCAG | 8270 fluorescence intensity (a.u.)
ATATACATGTGATAGCTTCGTCTCAAGATACATTGTCCTACGGAGTCACCTAGTGCAG | 9500 fluorescence intensity (a.u.)
GCCGCCGCCTCGCTCCCCATGGCGTCCGTACACTCCGGCGCGGAGTCACCTAGTGCAG | 10300 fluorescence intensity (a.u.)
GTTGGGGAGCGCGGCGGGGCGTCGGAGGAGTTGACAGGAGCGGAGTCACCTAGTGCAG | 8910 fluorescence intensity (a.u.)
AGTCACGAATCAAACAACCCCTTAAACTGTATTTGATTGTCGGAGTCACCTAGTGCAG | 8060 fluorescence intensity (a.u.)
CAGATGGTCTGGTGGTCGGCGGAGGTCCCGGCGCGCGCGTCGGAGTCACCTAGTGCAG | 8360 fluorescence intensity (a.u.)
AGCCATCCGGCCGCGGCCCGTCACAGGTAACTAGTCATTTCGGAGTCACCTAGTGCAG | 9260 fluorescence intensity (a.u.)
AGTTGTCCTGCTTTTTTGCTTTCCTAATCTGTTTCCATTTCGGAGTCACCTAGTGCAG | 13300 fluorescence intensity (a.u.)

Sequence | binding signal
GGGCTGTTGTGTGTGTGTTTTGCGACGTGCCGTGCTGGGCCGGAGTCACCTAGTGCAG | 8290 fluorescence intensity (a.u.)
TCCGGTTGTTTGCCGTGGCACTTCCTTTCTCCCTATTGGCCGGAGTCACCTAGTGCAG | 8260 fluorescence intensity (a.u.)
AAAAGCCGGTCTCCTTCATCTTCCCGTCCGTAAACCCTAACGGAGTCACCTAGTGCAG | 10600 fluorescence intensity (a.u.)
GGGGAGGTTGCTGCTGCTGCTGGGCGGGTGGGCGGAGGGGCGGAGTCACCTAGTGCAG | 28100 fluorescence intensity (a.u.)
GTCGTGGGCGGGAGGTGGTGGTGGTGGTGCTGCTGCATTGCGGAGTCACCTAGTGCAG | 11600 fluorescence intensity (a.u.)
CCTTACCGTACAAGGGAGGAGGAGGTGGTGGTGGTGGAGGCGGAGTCACCTAGTGCAG | 13000 fluorescence intensity (a.u.)
CTGCCGCTCTGGTTCTCCAACTCTGCATACATATACCTCTCGGAGTCACCTAGTGCAG | 12000 fluorescence intensity (a.u.)
CAGTTTTTGAGGTAGAAGGGTATCATTGTAATTTTGCATCCGGAGTCACCTAGTGCAG | 8850 fluorescence intensity (a.u.)
GCCCACCATTTCCCCAAACATTTCCACACATTCCTACAATCGGAGTCACCTAGTGCAG | 13600 fluorescence intensity (a.u.)
CCTTCTCGGGCTTTGTTGTACGTATGCGTCTCGTGTTGGGCGGAGTCACCTAGTGCAG | 8780 fluorescence intensity (a.u.)
CGTTGACTTTTTCTCACATGTTTGACCATTCGTCTTATTCCGGAGTCACCTAGTGCAG | 31500 fluorescence intensity (a.u.)
GCTAGCGCTGCCGCCCTACTCTTGATCCTAAATATTCATTCGGAGTCACCTAGTGCAG | 8210 fluorescence intensity (a.u.)
CGGCGGTGGTCTCCGCCGTTGGATCTGGGCGTTGACTTGTCGGAGTCACCTAGTGCAG | 9160 fluorescence intensity (a.u.)
TGCTGTCGTATACTAGAAGCTGATGCTTTTCTTGCTTAGTCGGAGTCACCTAGTGCAG | 8940 fluorescence intensity (a.u.)
TTGATACCGTTGACTTTTTAGCACATGTTTGACCATTCATCGGAGTCACCTAGTGCAG | 39400 fluorescence intensity (a.u.)
ACGGTGGCGGGGATGTGGAGGGAGGTGCAGGGGTGCGGGGCGGAGTCACCTAGTGCAG | 22600 fluorescence intensity (a.u.)
ATGTTGCCCTTTGTTCTGCTGTTTCCTGGTTATATGGGATCGGAGTCACCTAGTGCAG | 17500 fluorescence intensity (a.u.)
TTGACTTTGTTTAAAGTCAAACTGCTTCAAGTTTGACTAACGGAGTCACCTAGTGCAG | 9550 fluorescence intensity (a.u.)
TTTCAAAATATTTGACTCCGTTGATTTTTTTAGCACATGTCGGAGTCACCTAGTGCAG | 9070 fluorescence intensity (a.u.)
CCTTCACCTGGTAATCATTTCGATGCATTCATTTCCCTATCGGAGTCACCTAGTGCAG | 8470 fluorescence intensity (a.u.)
GTGTGTGCATGCTGATAGCTTGGTCTCTTGAGGATAATTGCGGAGTCACCTAGTGCAG | 9730 fluorescence intensity (a.u.)
CGAGGAGCGGGGTGGGGTCGGAGGCGGGGAGGGAGGACGCCGGAGTCACCTAGTGCAG | 16100 fluorescence intensity (a.u.)
TTGACTTTTTTAAACATGTTTAACTGTTCGTCTTATTAAACGGAGTCACCTAGTGCAG | 8820 fluorescence intensity (a.u.)
